Potency and affinity values are given separately. A number with no mark means an inactive call.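 How the source made its calls: active means fitted half-maximal concentration for loss of cell signal no higher than twice the top valid tested concentration; inconclusive means flat curve at 30 to 70% inhibition, or poor fit; inactive means flat within 30%, signal rise, or potency above limit.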
experiment: MDA-MB-231 cell growth inhibition, dose response, cytotoxicity control for RAD54 inhibitor project, CellTiter-Glo luminescence, cherry-pick (AID 651692); settings: MDA-MB-231 viability, 24 h; series mostly up to 26 µM; activity change, negative = growth inhibition: at the top concentration;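 further: 0% = median of sample compound wells and -100% = staurosporine control wells; more negative values mean stronger loss of viable cell signal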

| SMILES | activity change, negative = growth inhibition [%] |
| --- | --- |
| Cc1ccc(Nc2cc(C)nc3c(C)cccc23)cc1 | -0.834 |
| Cc1cc(C)c2nc(C)cc(Nc3ccc(C(=O)NCCO)cc3)c2c1 | -0.096 |
| CN(C)CCNC(=O)c1cc2c(=O)n(C)c3ccccc3c2n1C | 6.67 |
| COc1ccc2nc(-c3ccc(N)cc3)[nH]c2c1 | 0.098 |
| CN(C)CCCN(C(=O)c1ccco1)c1nc(-c2ccc(Cl)cc2)cs1 | -20.6 |
| Cc1ccc2nc3c(c(Nc4ccc5c(c4)OCCO5)c2c1)CCC3 | -14.4 |
| CCn1c(=O)c2cc(C(=O)NCCN(C)C)sc2c2ccccc21 | -8.99 |
| CCn1c(=N)c(C(=O)NCCCOC)cc2c(=O)n3cccc(C)c3nc21 | 5.29 |
| N=c1c(C(=O)NCCN2CCOCC2)cc2c(=O)n3ccccc3nc2n1CCc1ccccc1 | 10.1 |
| Nc1c2ccccc2nc2ccccc12 | 6.25 |
| CCCN(CCC)CCCNC(=O)c1cc2cc3ccc(OC)cc3nc2o1 | 2.73 |
| COc1cccc2sc3cc(NCC[C@@H]4CCCN4C)ccc3c(=O)c12 | 2.12 |
| Cc1ccc2nc3c(c(N)c2c1)CCN3c1ccccc1 | 0.308 |
| CCN(CC)CCNC(=S)Nc1ccc2nc(N3CCN(C)CC3)cc(C)c2c1 | -1.16 |
| CCN(CC)CCCNc1nc2cc(OC)c(OC)cc2c2nc(-c3ccccc3)nn12 | -12.7 |
| CCN(CC)CCNc1ccc(CO)c2oc3ccccc3c(=O)c12 | -0.916 |
| CCOC(=O)c1[nH]c2cc3c(cc2c1CCCN1C(=O)c2ccccc2C1=O)OCCO3 | -4.26 |
| Cn1c(C(=O)NCCCN2CCOCC2)cc2c(=O)n(C)c3ccccc3c21 | 1.53 |
| COC(=O)c1c(NC(=O)c2ccc(S(=O)(=O)N3CCOCC3)cc2)sc2c1CCN(C(C)C)C2 | 10.1 |
| Cc1cccn2c(=O)c3cc(C#N)c(=O)n(CCCN4CCOCC4)c3nc12 | 0.151 |

| SMILES | activity change, negative = growth inhibition [%] |
| --- | --- |
| COc1cc(NCCCNC(C)C)c2nccc(C)c2c1 | -9.96 |
| NCCN1CCN(CCN)CC1 | 1.41 |
| Oc1ccccc1-c1nc(NCCN2CCOCC2)c2ccccc2n1 | -3.97 |
| N=c1c(C(=O)NCCN2CCOCC2)cc2c(=O)n3ccccc3nc2n1CCCN1CCOCC1 | -0.68 |
| COc1cc2sc3cc(NCC[C@@H]4CCCN4C)ccc3c(=O)c2cc1OC | 3.51 |
| COc1ccc(CCn2c(=N)c(C(=O)NCC3CCCO3)cc3c(=O)n4cccc(C)c4nc32)cc1OC (centres undefined) | -13.4 |
| c1ccc(-c2nc(NCCCn3ccnc3)c3oc4ccccc4c3n2)cc1 | -13.3 |
| Cc1cc(C)n(-c2nc(NCCN(C)C)c3c4c(sc3n2)COC(C)(C)C4)n1 | -9 |
| COc1cc2nc(NCCCN3CCN(C)CC3)n3nc(-c4ccccc4)nc3c2cc1OC | -7.21 |
| CCN(CC)CCCNC(=O)c1cc2c(-c3ccc(Cl)cc3)nn(C)c2s1 | -1.26 |
| CCN1CCCC1CNC(=O)c1cc2c(-c3cccc(OC)c3)nn(C)c2s1 (centres undefined) | -0.025 |
| Cc1nc2oc3c(=O)[nH]cnc3c2c2c1COC(C)(C)C2 | 10.6 |
| Cn1c(NCCN2CCCC2)nc2cc(-c3ccsc3)sc2c1=O | 4.38 |
| Nc1cc2c3c(cccc3c1)C(=O)N(CCN1CCCC1)C2=O | -21.8 |
| COc1ccccc1Nc1nc(NCCCN(C)C)nc(N)c1[N+](=O)[O-] | 4.83 |
| C=CC(=O)Nc1ccc(N(C)c2ccnc(Nc3ccc(N4CCN(C)CC4)cc3)n2)cc1 | -6.14 |
| Cc1ccc(S(=O)(=O)NCCCNS(=O)(=O)c2ccccc2[N+](=O)[O-])cc1 | 5.81 |
| COc1ccccc1CNC(=O)c1cccs1 | -3.64 |
| COc1cccc(-c2cnc3c(NC(C)=O)cc(-c4cccc(C(=O)NCCN(C)C)c4)cn23)c1 | -22.6 |
